Measurements as given in PubChem BioAssay (NCATS).
Results filed as inconclusive are left out. Entries that show only a call come without a potency. Activity calls are given as the source filed them. Calls come from the whole dose curve; as a rule, active = well fitted cell-killing curve with a large enough effect; inconclusive = small, poorly fitted or top-dose-only effect, or effect the other way; inactive = no such curve, though single readings can be large or run the other way.
Potency is the fitted concentration of half-maximal effect.

Test: Quantitative High-Throughput drug screen in 47 multiple myeloma cell lines against the NCATS MIPE library collection: H1112_PLB cell viability assay (AID 1918967; note: nearly all actives have a fitted effect of over 30% in size)
Conditions: H1112 myeloma cells viability, ATP luminescence, 48 h; series mostly up to 45.8 µM
Description: PI: Beverly A. Mock Ph.D.
Laboratory of Cancer Biology and Genetics,
Center for Cancer Research, National Cancer Institute,
National Institute of Health, Bethesda, Maryland
Drug resistance and disease progression are common in multiple myeloma (MM) patients, underscoring the need for new therapeutic combinations. […] We hypothesized that effective combinations would reduce MYC expression and enhance p16 activity. […] These preclinical data identify potentially useful drug combinations for evaluation in drug-resistant MM and reveal potential mechanisms of combined drug sensitivity.
Described herein is the primary MIPE qHTS used to cherrypick compounds. Validated compounds were then further tested for potential synergistic activiy.
[1] Peat TJ, Gaikwad SM, Dubois W, Gyabaah-Kessie N, Zhang S, Gorjifard S, Phyo Z, Andres M, Hughitt VK, Simpson RM, Miller MA, Girvin AT, Taylor A, Williams D, D'Antonio N, Zhang Y, Rajagopalan A, Flietner E, Wilson K, Zhang X, Shinn P, Klumpp-Thomas C, McKnight C, Itkin Z, Chen L, Kazandijian D, Zhang J, Michalowski AM, Simmons JK, Keats J, Thomas CJ, Mock BA. Drug combinations identified by high-throughput screening promote cell cycle transition and upregulate Smad pathways in myeloma. Cancer Lett. 2023 Aug 1;568:216284. doi: 10.1016/j.canlet.2023.216284. Epub 2023 Jun 24. PMID: 37356470; PMCID: PMC10408729.
SEQUENCE No. (e.g., 1, 2, 3, etc.); […] (e.g., Cells, Incubation, Reagent, etc.); VALUE and DESCRIPTION.
1; Cells; 5 uL; white, solid bottom 1536-well Greiner assay plate.
2; Compounds; 23 nL; Kalypsis pin tool (Wako USA) equipped with a 1536-well pin head to transfer to the assay plates.
3; Incubation; 48 hours; 37C incubation.
4; Reagent;5uL; CellTiter Glo (Promega).
5; Detector; 425V; Luminescence; Viewlux PerkinElmer.
NOTES (numbers refer to Sequence numbers above)
1. The cell-based screening methods employed in this study were like those previously published. Briefly, the corresponding myeloma cell lines were screened in 1,536-well plates with 500 cells, 5-uL per well for inhibition of cell viability (assessed by measuring ATP levels with CellTiterGlo).
2. NCATS MIPE 4.0 library of approved and investigational drugs were added using the Kalypsis pin tool. Wells treated with DMSO only for 100% viability and media only wells for 0% viability were used as controls.
3. The assay plates were covered and incubated for 48 hours in a 37C, 5% CO2 incubator with controlled humidity.
4. After 48 hours, CellTilter-GloTM luminescent substrate mix (Promega) reagent was added to the assay plate and plates we incubated for 5 min at room temperature.
5. Signal was measured as median relative luminescence units on a ViewLux (PerkinElmer) multiplate reader.
[1] Heske CM, Davis MI, Baumgart JT, Wilson K, Gormally MV, Chen L, Zhang X, Ceribelli M, Duveau DY, Guha R, Ferrer M, Arnaldez FI, Ji J, Tran HL, Zhang Y, Mendoza A, Helman LJ, Thomas CJ. Matrix Screen Identifies Synergistic Combination of PARP Inhibitors and Nicotinamide Phosphoribosyltransferase (NAMPT) Inhibitors in Ewing Sarcoma. Clin Cancer Res. 2017 Dec 1;23(23):7301-7311. doi: 10.1158/1078-0432.CCR-17-1121. Epub 2017 Sep 12. PMID: 28899971; PMCID: PMC6636827.
For `CCC(=O)O[C@]1(C(=O)CCl)[C@@H](C)C[C@H]2[C@@H]3CCC4=CC(=O)C=C[C@]4(C)[C@@]3(F)[C@@H](O)C[C@@]21C`, the Potency was “inactive”.
With `CN1CCN(c2c(F)cc3c(=O)c(C(=O)O)cn(CCF)c3c2F)CC1` the Potency was “inactive”.
In the case of `O=C(O)c1cc(=O)[nH]c(=O)[nH]1`, the Potency is reported as “inactive”.
In the case of `Nc1[nH]c(=O)ncc1F`, the Potency is reported as “inactive”.
In the case of `CC(C)(C)C(=O)OCOP(=O)(COCCn1cnc2c(N)ncnc21)OCOC(=O)C(C)(C)C`, the Potency is reported as 3.72 µM (active).
For `COc1ccc2cc3[n+](cc2c1OC)CCc1cc2c(cc1-3)OCO2`, the Potency was 14.8 µM (active).
In the case of `O=c1oc2c(O)c(O)cc3c(=O)oc4c(O)c(O)cc1c4c23`, the Potency is reported as “inactive”.
With `CCCN[C@H]1CCc2nc(N)sc2C1` the Potency was “inactive”.
In the case of `CCOC(=O)[C@H](CCc1ccccc1)N[C@H]1CS[C@H](c2cccs2)CN(CC(=O)O)C1=O`, the Potency is reported as 13.2 µM (active).
With `CCn1cc(C(=O)O)c(=O)c2cc(F)c(N3CCNCC3)nc21` the Potency was “inactive”.
In the case of `CCCc1cc(C(N)=S)ccn1`, the Potency is reported as “inactive”.
In the case of `O=NN(CCCl)C(=O)NC1CCCCC1`, the Potency is reported as “inactive”.
In the case of `COc1cc(NS(=O)(=O)c2ccc(N)cc2)nc(OC)n1`, the Potency is reported as “inactive”.
For `CC(C)(C#N)c1cc(Cn2cncn2)cc(C(C)(C)C#N)c1`, the Potency was “inactive”.
In the case of `C[C@@H]1CN(c2c(F)c(N)c3c(=O)c(C(=O)O)cn(C4CC4)c3c2F)C[C@H](C)N1`, the Potency is reported as “inactive”.
In the case of `O[C@@H](CNC[C@H](O)[C@H]1CCc2cc(F)ccc2O1)[C@@H]1CCc2cc(F)ccc2O1`, the Potency is reported as 29.6 µM (active).
For `Cc1ccc(S(=O)(=O)N[C@@H](Cc2ccccc2)C(=O)CCl)cc1`, the Potency was 16.6 µM (active).
In the case of `O=S(=O)(c1cccc2cnccc12)N1CCCNCC1`, the Potency is reported as 16.6 µM (active).
With `Cc1oc(=O)oc1CN1CCN(c2cc3c(cc2F)c(=O)c(C(=O)O)c2n3C(C)S2)CC1` (stereo not given) the Potency was “inactive”.
For `CCC(=O)O[C@]1(C(=O)SCF)[C@H](C)C[C@H]2[C@@H]3C[C@H](F)C4=CC(=O)C=C[C@]4(C)[C@@]3(F)[C@@H](O)C[C@@]21C`, the Potency was 20.9 µM (active).
In the case of `CCn1cc(C(=O)O)c(=O)c2cc(F)c(N3CCN(C)CC3)cc21`, the Potency is reported as “inactive”.
For `CCCCS(=N)(=O)CCC(N)C(=O)O` (stereo not given), the Potency was “inactive”.
For `CO[C@@]12[C@H](COC(N)=O)C3=C(C(=O)C(C)=C(N)C3=O)N1C[C@@H]1N[C@@H]12`, the Potency was 23.5 µM (active).
With `COc1cc(NCc2ccc3nc(N)nc(N)c3c2C)cc(OC)c1OC` the Potency was 2.64 µM (active).
With `NC(=O)c1cccnc1` the Potency was “inactive”.
With `CCCCOc1ccc(CC(=O)NO)cc1` the Potency was 8.33 µM (active).
In the case of `CCN(CC)CCn1c(=O)c(Cc2ccc(OC)cc2)nc2ccccc21`, the Potency is reported as “inactive”.
In the case of `CC(C)C1CCC(C(=O)N[C@H](Cc2ccccc2)C(=O)O)CC1` (stereo not given in full), the Potency is reported as “inactive”.
With `CCCCc1oc2ccc(NS(C)(=O)=O)cc2c1C(=O)c1ccc(OCCCN(CCCC)CCCC)cc1` the Potency was 18.7 µM (active).
With `COc1ccccc1OCC(O)COC(N)=O` (stereo not given) the Potency was “inactive”.
With `C1CCC(C(CC2CCCCN2)C2CCCCC2)CC1` (stereo not given) the Potency was 23.5 µM (active).
For `Cc1onc(-c2ccccc2Cl)c1C(=O)N[C@@H]1C(=O)N2[C@@H]1SC(C)(C)[C@@H]2C(=O)O`, the Potency was “inactive”.
With `C[C@]12C=CC(=O)C=C1CC[C@@H]1[C@@H]2C(=O)C[C@@]2(C)[C@H]1CC[C@]2(O)C(=O)CO` the Potency was “inactive”.
For `O=C(O)C1CCCN(CCC=C(c2ccccc2)c2ccccc2)C1` (stereo not given), the Potency was “inactive”.
For `CC(N)C12CC3CC(CC(C3)C1)C2` (stereo not given), the Potency was “inactive”.
For `CC1(C)[C@H](C(=O)O)N2C(=O)C[C@H]2S1(=O)=O`, the Potency was “inactive”.
In the case of `COc1ccc2c(c1)c(CC(=O)OCC(=O)O)c(C)n2C(=O)c1ccc(Cl)cc1`, the Potency is reported as “inactive”.
For `CN1CCN(c2c(F)cc3c(=O)c(C(=O)O)cn4c3c2OCN4C)CC1`, the Potency was “inactive”.
For `Cc1nnc(NS(=O)(=O)c2ccc(N)cc2)s1`, the Potency was “inactive”.
With `Cc1cccc(N(C)C(=S)Oc2ccc3ccccc3c2)c1` the Potency was “inactive”.
